Reference: PubChem BioAssay AID933 (National Center for Advancing Translational Sciences (NCATS), 2007)
Results filed as inconclusive are left out. Entries that show only a call come without a potency. Values without a mark were called inactive. Active and inactive are the calls of the source. Calls follow the shape of the dose curve; as a rule, active = well fitted activation curve with a large enough effect in the signal ratio, with a control signal flat; inconclusive = small, poorly fitted or top-dose-only effect, or a change in a side signal; inactive = flat fitted curve, though single readings scatter; the % refers to the signal ratio.
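For activation in this document: HEK 293 cells stably expressing human TSHR with RO 20-1724 phosphodiesterase inhibitor.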
Potency is read from the fitted curve at half-maximal effect.

These molecules were tested against Thyrotropin receptor (Homo sapiens) (UniProt P16473) (assay: Secondary Concentration-Response Assay for Agonists of the Thyroid Stimulating Hormone Receptor: HTRF Activity Detection). Details: HEK293-TSHR cells, cAMP HTRF ratio, 30 min; series mostly up to 91.7 µM.
Chain of Thyrotropin receptor (Homo sapiens) (P16473 whole entry, looked up): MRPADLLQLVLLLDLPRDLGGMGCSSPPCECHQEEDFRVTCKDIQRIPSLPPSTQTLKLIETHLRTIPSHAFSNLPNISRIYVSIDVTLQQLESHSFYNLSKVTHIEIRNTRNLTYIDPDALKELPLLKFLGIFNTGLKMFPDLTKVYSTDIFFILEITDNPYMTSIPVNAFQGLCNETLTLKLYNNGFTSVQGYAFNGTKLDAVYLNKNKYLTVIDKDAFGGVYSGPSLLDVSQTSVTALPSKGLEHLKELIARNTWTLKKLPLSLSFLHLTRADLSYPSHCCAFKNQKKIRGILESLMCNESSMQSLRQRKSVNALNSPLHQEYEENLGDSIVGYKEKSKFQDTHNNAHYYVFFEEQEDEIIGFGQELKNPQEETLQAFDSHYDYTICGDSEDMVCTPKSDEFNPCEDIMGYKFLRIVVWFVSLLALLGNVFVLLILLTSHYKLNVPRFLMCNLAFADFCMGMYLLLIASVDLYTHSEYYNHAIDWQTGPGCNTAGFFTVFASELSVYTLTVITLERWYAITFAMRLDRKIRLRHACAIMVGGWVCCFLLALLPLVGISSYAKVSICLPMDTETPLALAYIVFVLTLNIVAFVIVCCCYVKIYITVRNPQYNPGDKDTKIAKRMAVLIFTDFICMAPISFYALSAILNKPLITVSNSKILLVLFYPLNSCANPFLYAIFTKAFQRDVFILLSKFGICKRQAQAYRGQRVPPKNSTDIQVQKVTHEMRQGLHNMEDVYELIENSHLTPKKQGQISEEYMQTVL
Outline: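 Orthogonal confirmation in a separate TSHR-transfected HEK 293 line: cells in medium with 10 % FCS and 100 uM RO 20-1724 got compound for 30 min at room temperature. cAMP was measured by HTRF (d2-cAMP/anti-cAMP antibody), 615/660 nm emission.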
In the case of `COc1ccc2c(c1OC)C(=O)N1c3ccccc3C(=O)N(c3ccc(F)cc3)C21` (stereo not given), the Potency is reported as “inactive”. With `O=C(c1cc(Br)ccc1O)N(Cc1ccco1)Cc1cccs1` the Potency was “inactive”. In the case of `O=C(c1ccccc1O)N(Cc1ccco1)Cc1ccco1`, the Potency is reported as “inactive”. For `COc1ccc(C2Nc3ccccc3C(=O)N2c2ccc(C)cc2)cc1Cn1nnc2ccccc21` (stereo not given), the Potency was “inactive”. `O=C(COC(=O)C12CC3CC(CC(O)(C3)C1)C2)NCc1ccco1` was tested, and the Potency was “inactive”. With `CCCN1C(=O)c2ccccc2NC1c1ccc(OC)c(COc2cccc(OC)c2)c1` (stereo not given) the Potency was “inactive”. For `CCCN1C(=O)c2ccccc2NC1c1ccc(OC)c(COc2cccc(C)c2C)c1` (stereo not given), the Potency was “inactive”. In the case of `COc1ccc(-c2nc3ccc(NC(=O)COC(C)=O)cc3c(=O)n2Cc2ccccc2)cc1COc1ccc(NC(C)=O)cc1`, the Potency is reported as “inactive”. For `CCc1ccccc1NC1=NCC(=O)N1Cc1ccc(OC)cc1`, the activation was 0.0927% [at 0.00035 µM]. `COc1cccc(OCc2cc(C3Nc4ccccc4C(=O)N3Cc3ccccc3)ccc2OC)c1` (stereo not given) was tested, and the Potency was “inactive”. For `COc1ccc(C2Nc3ccccc3C(=O)N2c2ccccc2)cc1COc1ccccn1` (stereo not given), the Potency was “inactive”. With `COc1ccc(-c2nc3ccccc3c(=O)n2Cc2ccccc2)cc1OCc1ccc(NC(C)=O)cc1` the Potency was “inactive”. `COc1ccc(/C=N/NC(=O)c2ccn[nH]2)cc1COc1ccc(F)cc1` was tested, and the Potency was “inactive”. `Cc1occc1-c1nnc(SCC(=O)NCc2ccc3c(c2)OCO3)n1CC(C)C` was tested, and the activation was 0.411% [at 0.00035 µM]. `COc1ccc(O)c(C2Nc3ccccc3C(=O)N2Cc2ccccc2)c1` (stereo not given) was tested, and the Potency was “inactive”. With `CC(=O)Nc1ccc(C2Nc3ccccc3C(=O)N2C2CCCCC2)cc1` (stereo not given) the Potency was “inactive”. `Brc1ccc(Oc2nnnn2-c2ccccc2)cc1` was tested, and the activation was -1.07% [at 0.00035 µM]. `COc1ccc(CN(Cc2ccccc2)C(=O)c2ccc(OC)cc2O)cc1` was tested, and the Potency was 31.6 µM (active). Molecule `Cc1ccc(N(CC(=O)NCc2ccco2)S(=O)(=O)c2ccccc2)cc1` has an activation of 0.48% [at 0.00035 µM]. In the case of `COc1ccc(-c2nc3ccccc3c(=O)n2Cc2ccccc2)cc1COc1ccc(NC(C)=O)cc1`, the Potency is reported as 8.91 µM (active). In the case of `COc1ccc(-c2nc3ccccc3n2Cc2ccccc2)cc1COc1ccc(NC(C)=O)cc1`, the Potency is reported as “inactive”. `COc1cc(C2Nc3ccccc3C(=O)N2Cc2ccco2)cc(OC)c1OC` (stereo not given) was tested, and the Potency was “inactive”. In the case of `COc1ccc(-c2nc3ccc(Cl)cc3c(=O)n2Cc2ccccc2)cc1COc1ccc(NC(C)=O)cc1`, the Potency is reported as “inactive”. For `COc1ccc(C2Nc3ccccc3C(=O)N2Cc2ccccc2)cc1COc1ccc([N+](=O)[O-])c(C)c1` (stereo not given), the Potency was “inactive”. `O=C1c2ccccc2NC(c2ccccc2Br)N1CCCN1CCOCC1` (stereo not given) was tested, and the Potency was “inactive”. With `COc1cc(C2Nc3ccccc3C(=O)N2Cc2ccccc2)ccc1OCc1ccccc1` (stereo not given) the Potency was “inactive”. With `O=C1c2ccccc2NC(c2ccc(OCc3ccccc3)c(OCc3ccccc3)c2)N1Cc1ccco1` (stereo not given) the Potency was “inactive”. `COc1ccc(CN(Cc2ccccc2)C(C)=O)cc1COc1ccc(NC(C)=O)cc1` was tested, and the Potency was “inactive”. In the case of `COc1ccc(C(=O)N(Cc2ccccc2)Cc2cccs2)c(O)c1`, the Potency is reported as 28.2 µM (active). `COC(=O)c1cc(C(=O)OC)cc(N2C(=O)CC(Sc3nc(C)cc(C)n3)C2=O)c1` (stereo not given) gave an activation of -0.898% [at 0.00035 µM]. In the case of `COc1ccc(C2Nc3ccc(NC(C)=O)cc3C(=O)N2Cc2ccccc2)cc1COc1ccc(NC(C)=O)cc1` (stereo not given), the Potency is reported as 15.8 µM (active). With `COc1ccc(C(=O)N(Cc2ccccc2)Cc2ccc(OC)c(COc3ccc(NC(C)=O)cc3)c2)cc1` the Potency was 12.6 µM (active). In the case of `COC(=O)C1=C(C)NC(C)=C(C(=O)OC)C1c1ccc(OC(=O)c2ccco2)cc1`, the activation is reported as 0.436% [at 0.00035 µM]. With `COc1ccc(CN(Cc2ccccc2)C(=O)c2ccc(NC(C)=O)cc2)cc1COc1ccc(NC(C)=O)cc1` the Potency was “inactive”. For `COc1ccc(C(=O)N(Cc2ccccc2)Cc2ccc(OC)c(COc3ccc(NC(C)=O)cc3)c2)c(O)c1`, the Potency was “inactive”.
